Screens (PubChem BioAssay)
An excerpt weighted towards active compounds, which were near 3.8% of everything screened.
FGF22 binding: binders of human FGF22 protein, primary screen, FGF22 synaptogenesis inhibitor project, biophysical, thermal shift, single point; activity (Tm shift, normalised), % at 9.99 µM; recombinant FGF22 thermal shift, SYPRO orange fluorescence; percent of sucrose octasulfate shift, DMSO zero; Fibroblast growth factor 22 (Homo sapiens), Q9HCT0; 340,000 tested, 1.5% active;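 active means mean Tm shift, scaled 0 neutral to 100 positive control, at about 1.3% or above, every replicate too, limit read from the data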
Target sequence (Q9HCT0 whole entry, looked up): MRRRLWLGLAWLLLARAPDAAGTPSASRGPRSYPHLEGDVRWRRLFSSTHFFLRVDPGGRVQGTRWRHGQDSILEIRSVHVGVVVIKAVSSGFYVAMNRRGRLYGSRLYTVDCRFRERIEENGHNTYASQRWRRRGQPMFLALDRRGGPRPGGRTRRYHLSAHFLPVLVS
KLK7 zymogen act: proKLK7 zymogen activators, primary screen, biochemical, fluorescence intensity; Kallikrein-7 (Homo sapiens), P49862; purified proKLK7, EDANS-DABCYL substrate fluorescence; 100% is mature enzyme control, 0% vehicle; activation, % at 7 µM; 370,000 tested, 0.9% active;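 active means activation above the mean of all tested compounds plus 3 SD, computed per campaign excluding outliers beyond control limits, cut at about 13% in these data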
Target sequence (P49862 whole entry, looked up): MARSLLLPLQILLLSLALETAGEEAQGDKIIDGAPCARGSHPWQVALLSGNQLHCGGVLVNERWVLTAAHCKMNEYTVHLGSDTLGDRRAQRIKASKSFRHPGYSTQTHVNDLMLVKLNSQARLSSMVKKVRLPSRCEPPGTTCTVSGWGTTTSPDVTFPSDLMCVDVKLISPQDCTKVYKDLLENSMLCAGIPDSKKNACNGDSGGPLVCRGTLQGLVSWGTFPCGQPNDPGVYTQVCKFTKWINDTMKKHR
ADAM10 inh: human ADAM10 inhibitors, primary screen, biochemical, QFRET, HTS; Disintegrin and metalloproteinase domain-containing protein 10 (Homo sapiens), O14672; recombinant ADAM10, EDANS/DABCYL FRET peptide cleavage, 3 h; inhibition, % at 7 µM; 370,000 tested, 0.62% active; AID 720582, 2013;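 active means inhibition above a per-campaign cutoff equal to the mean of compounds falling between control-based bounds plus 3 SD, cut at about 20% in these data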;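 further: 0% = DMSO wells while the 100% control is not disclosed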
Ecoli rRNA inh: reduced GFP signal of wild-type E. coli, primary screen, bacterial rRNA inhibitor project, GFP/RFP fluorescence, OD600, single point; 350,000 tested, 1.6% active; GFP signal change (wild-type ribosome), % (concentration not given with the values); E. coli WT GFP vs humanized-ribosome RFP mutants, 24 h; active compounds read low; DMSO median 0, no signal -100;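 active means significant combined selectivity score with lowered wild-type GFP, culture density cut under 30%, mutant RFP and density less affected; inactive means any of these conditions unmet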
ADAM17 inh: ADAM17 inhibitors, primary screen, biochemical, QFRET; inhibition, % at 6.95 µM; AID 720648, 2013; recombinant ADAM17, EDANS/DABCYL FRET peptide cleavage; Disintegrin and metalloproteinase domain-containing protein 17 (Homo sapiens), P78536; 370,000 tested, 0.83% active;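 active means inhibition above the mean of compounds lying between control limits plus 3 SD, set per campaign, cut at about 8.5% in these data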;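 further: 0% = DMSO-only wells as the low control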
Numbers without * were called inactive.

`COc1ccc(NC(=O)Nc2ccc3c(c2)C(=O)N([C@@H](C)CO)C[C@@H](C)[C@@H](CN(C)C(=O)NC2CCCCC2)O3)cc1` gave FGF22 binding -1 and Ecoli rRNA inh -1.
Screening C[C@@H]1CN([C@@H](C)CO)C(=O)Cc2cc(NC(=O)Nc3ccc(C(F)(F)F)cc3)ccc2O[C@H]1CN(C)Cc1ccc2c(c1)OCO2 returned FGF22 binding 3.7* and Ecoli rRNA inh -6.
Screening O=[N+]([O-])c1ccc(Cl)c(S(=O)(=O)Nc2ccc(-c3ccc(N4CCOCC4)nn3)cc2)c1 returned FGF22 binding 0, KLK7 zymogen act 0, ADAM10 inh -14, Ecoli rRNA inh 2 and ADAM17 inh -5.
For COc1ccc2c3c([nH]c2c1)[C@H](CO)N(Cc1ccccc1)CC31CN(S(=O)(=O)c2ccc(C)cc2)C1 the results were FGF22 binding 0 and Ecoli rRNA inh 3.
Screening COc1cccc(C#Cc2ccc([C@H]3[C@H]4CN(C(C)=O)CC(=O)N4[C@H]3CO)cc2)c1 returned Ecoli rRNA inh 1.
Screening CC1CCN(CCCn2c(SCC(=O)Nc3ccccc3Cl)nc3ccccc3c2=O)CC1 returned FGF22 binding 0, KLK7 zymogen act 0, ADAM10 inh 4, Ecoli rRNA inh -33* and ADAM17 inh -3.
Screening Nc1ccc2nc(SCc3cccc(F)c3)sc2c1 returned FGF22 binding 0, KLK7 zymogen act 0, ADAM10 inh 8, Ecoli rRNA inh -31* and ADAM17 inh 2.
`S=C(NCc1ccccn1)NN=Cc1ccccn1` gave FGF22 binding 0, KLK7 zymogen act 0, ADAM10 inh -22, Ecoli rRNA inh -19* and ADAM17 inh -13.
For CCOc1cc(NC(=S)NCC2CCCO2)c(OCC)cc1NC(=O)C1CC1 (centres undefined) the results were FGF22 binding 43*, KLK7 zymogen act 1, ADAM10 inh -11, Ecoli rRNA inh 16 and ADAM17 inh -4.
For C[C@@H]1CN(C)C(=O)Cc2cc(NS(C)(=O)=O)ccc2O[C@@H]1CN(C)S(C)(=O)=O the results were Ecoli rRNA inh 0.
O=C(Nc1ccccc1)c1ccc(S(=O)(=O)NCC2CCCO2)cc1 (centres undefined) was read as KLK7 zymogen act -1, ADAM10 inh 6 and ADAM17 inh 1.
Screening Cc1ccccc1OCC(=O)Nc1ccccc1-c1ccccc1 returned FGF22 binding 0, KLK7 zymogen act 0, ADAM10 inh 0, Ecoli rRNA inh -38* and ADAM17 inh 1.
For CNC[C@@H]1OCCCC[C@H](C)Oc2ccc(NC(=O)Nc3ccc(C(F)(F)F)cc3)cc2C(=O)N([C@H](C)CO)C[C@@H]1C the results were Ecoli rRNA inh -56.
For COc1cc(C(=O)NCCc2cc3c(OC)ccc(OC)c3[nH]c2=O)cc(OC)c1OC the results were FGF22 binding 0, KLK7 zymogen act 1, ADAM10 inh -26, Ecoli rRNA inh -1 and ADAM17 inh -18.
CC(C)CSc1nc2ccccc2n1CC(=O)O was read as FGF22 binding 43*, KLK7 zymogen act 0, ADAM10 inh 9, Ecoli rRNA inh 3 and ADAM17 inh -1.
For CCOc1ccccc1NC(=O)CSc1nc(=O)n(CCCN2CCOCC2)c2c1CCC2 the results were FGF22 binding -1, KLK7 zymogen act -1, ADAM10 inh -15, Ecoli rRNA inh -1 and ADAM17 inh -5.
C[C@H]1CN([C@@H](C)CO)S(=O)(=O)c2ccc(/C=C/c3ccccc3)cc2O[C@@H]1CN(C)C(=O)c1ccc2c(c1)OCO2 was read as FGF22 binding 1.9* and Ecoli rRNA inh -5.
COc1ccc(NC(=O)N2CCC(c3nc4ccccc4[nH]3)CC2)cc1 was read as FGF22 binding 0, KLK7 zymogen act 0, ADAM10 inh 3, Ecoli rRNA inh -22* and ADAM17 inh 0.
`CCc1nc(N=C(N)N)nc2ccccc12` gave FGF22 binding 43*, KLK7 zymogen act -4, ADAM10 inh -13, Ecoli rRNA inh -1 and ADAM17 inh -2.
CCNC(=O)C[C@@H]1CC[C@@H]2[C@H](COC[C@@H](O)CN2C(=O)Nc2cccc(OC)c2)O1 was read as FGF22 binding 0 and Ecoli rRNA inh 2.
`COc1cccc(/C=N/Nc2nc(N3CCCC3)nc(N3CCCC3)n2)c1O` gave FGF22 binding 0, KLK7 zymogen act -5, ADAM10 inh -3, Ecoli rRNA inh -18* and ADAM17 inh -1.
For Cc1ccc(S(=O)(=O)N2[C@@H](c3ccc(Cl)cc3)C(C(=O)O)=CC[C@H]2c2cccc(Cl)c2)cc1 the results were FGF22 binding 0, KLK7 zymogen act 0, ADAM10 inh -10, Ecoli rRNA inh -41 and ADAM17 inh -5.
CN(C)c1ccc2c(c1)[C@@H]1C[C@H](CC(=O)NCC3CC3)O[C@@H](CO)[C@@H]1O2 was read as FGF22 binding -1 and Ecoli rRNA inh 1.
Screening CN(C)N1C(=O)CC(N2CCCCC2)C1=O (centres undefined) returned FGF22 binding 0, KLK7 zymogen act 0, ADAM10 inh -3, Ecoli rRNA inh -31* and ADAM17 inh 2.
Screening CC(=NNc1nc2ccccc2o1)c1cc2ccccc2cn1 returned FGF22 binding 0, KLK7 zymogen act 0, ADAM10 inh 3, Ecoli rRNA inh -22* and ADAM17 inh 6.
Screening Cn1c(C(C(=O)NCC2CCCO2)N(CCc2ccccc2)C(=O)Cn2nnc3ccccc32)nc2ccccc21 (centres undefined) returned FGF22 binding 0, KLK7 zymogen act 0, ADAM10 inh -2, Ecoli rRNA inh -22* and ADAM17 inh -4.
For O=C1CC[C@@H](O)CCN1CC[C@H](Sc1ccccc1)c1ccccc1 the results were FGF22 binding 0, KLK7 zymogen act 0, ADAM10 inh 4, Ecoli rRNA inh -31* and ADAM17 inh 2.
CCCCCCCN1C2=NCCCN2c2ccccc21 was read as FGF22 binding 43*, KLK7 zymogen act 1, ADAM10 inh 6, Ecoli rRNA inh -4 and ADAM17 inh 0.
Screening Cc1noc(C)c1S(=O)(=O)N(C)C[C@@H]1Oc2ccc(NC(=O)Nc3cccc4ccccc34)cc2CC(=O)N([C@@H](C)CO)C[C@H]1C returned FGF22 binding 0 and Ecoli rRNA inh -5.
Screening O=C(O)c1ccc(NC(=O)c2cn(-c3ccccc3)nc2-c2ccc(Br)cc2)cc1 returned FGF22 binding 1.6*, KLK7 zymogen act -1, ADAM10 inh 7, Ecoli rRNA inh -42 and ADAM17 inh 1.
Cc1ccc(S(=O)(=O)Nc2ccc3c(c2)C(=O)N([C@@H](C)CO)C[C@H](C)[C@H](CN(C)S(=O)(=O)c2c(C)noc2C)OCCCC[C@@H](C)O3)cc1 was read as FGF22 binding -1 and Ecoli rRNA inh -2.
COc1ccc(S(=O)(=O)Nc2ccc3c(c2)C(=O)N([C@@H](C)CO)C[C@@H](C)[C@@H](CN(C)C(=O)CCC(F)(F)F)OCCCC[C@H](C)O3)cc1 was read as FGF22 binding -1 and Ecoli rRNA inh 0.
